Bioassay records from PubChem BioAssay.
Menin MLL FP TR = displaces Texas Red mutant MLL peptide from human menin. O00255. Menin + Texas Red MLL mutant peptide, fluorescence polarization. Potency, µM (doses to about 61.6 µM), without a hit: at the top dose FP activity change, negative = inhibition, usual class: inhibitors. hit rate 0.23% among 270,000; active = well fitted inhibition curve with a large enough effect in the polarisation, with a control signal flat, not every such curve was filed as active; inconclusive = small, poorly fitted or top-dose-only effect, or effect the other way, or a change in a side signal; inactive = no such curve, though single readings can be large or run the other way; the % refers to the polarisation; note: potency is the fitted concentration of half-maximal effect; % of control where 0% means no effect
MLL CXXC-DNA inh = inhibitors of human MLL CXXC domain-DNA interaction. hit rate 0.037% among 290,000. Potency, µM (doses to about 115 µM), for inactives: top-dose activity change, negative = inhibition, most hits filed as inhibitors. Q03164. MLL-CXXC / FITC-HOXA9 DNA fluorescence polarization; active = well fitted inhibition curve with a large enough effect in the polarisation, with a control signal flat, not every such curve was filed as active; inconclusive = small, poorly fitted or top-dose-only effect, or effect the other way, or a change in a side signal; inactive = no such curve, though single readings can be large or run the other way; the % refers to the polarisation; note: potency is the fitted concentration of half-maximal effect
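Steps: dispense CXXC domain solution (7 uM) → pin compounds or unlabeled HOX-A9 DNA control → 5 min ambient → add FLSN-HOX-A9 solution (50 nM) → spin → 30 min ambient → fluorescence polarization. Tris pH 7.5/NaCl/DTT/BSA buffer.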
LMNA splice mod = modulators of lamin A splicing; Potency, µM (doses to about 46.1 µM), for the others: at the top dose ratio change, negative = inhibition, actives largely listed as inhibitors; HeLa LMNA splicing GFP/RFP minigene ratio, 48 h; AID 1487; hit rate 0.01% among 200,000; active = well fitted inhibition curve with a large enough effect in the signal ratio, with a control signal flat, not every such curve was filed as active; inconclusive = small, poorly fitted or top-dose-only effect, or effect the other way, or a change in a side signal; the % refers to the signal ratio; note: potency is the fitted concentration of half-maximal effect; % is set by controls: 0 for no effect and ±100 for the full control effect
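S3 HeLa cells stably expressing lamin A-EGFP splicing minigene plus DsRed2, 600 cells/well, 48 h compound exposure at 37C. Laser-scanning cytometry; analysed as GFP (500-530 nm)/RFP (575-640 nm) total intensity ratio; 0.5% DMSO vehicle.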
Menin MLL FP FL = displaces fluorescein MLL peptide from human menin | FP activity change, % at 61.4 µM | Fluorescence polarization, fluorescein-MLL peptide displacement from menin | 290,000 tested, under 10 active; active = well fitted curve in the direction sought with a large enough effect in the polarisation, not every such curve was filed as active; inconclusive = small, poorly fitted or top-dose-only effect, or effect the other way, or a change in a side signal; inactive = no such curve, though single readings can be large or run the other way; the % refers to the polarisation; note: % of control where 0% means no effect
Epigenetic reg = epigenetic control regulation, reporter derepression; murine LDR cells, GFP reporter derepression, 30 h; Potency, µM (series often up to 53.9 µM), inactives show top-dose GFP activation, actives largely listed as activators; hit rate 0.2% among 280,000; note: potency is the fitted concentration of half-maximal effect; % of control where 0% means no effect; nearly all actives have a fitted effect of over 60% in size
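GFP-positive cell count by laser-scanning cytometry (objects 20–120 um) after 30 h, 37 C compound exposure of murine LDR cells; reporter is CMV-GFP integrated at a silenced locus, inducible by HDAC or DNMT inhibitors.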
C127i cell count = changes parental c127i cell counts in epigenetic modulator counter-screen. shares compounds with Epigenetic reg. mouse c127i parental cells, fluorescent cell count, 30 h. Potency, µM, for inactives: top-dose fluorescent cell count, usual class: activators. hit rate 20% among 60. AID 493065
HCC4017 tox = HCC4017 cytotoxicity of epigenetic modulator hits | hit rate 30% among 45 | AID 493071 | Potency, µM (highest dose often 46.1 µM), inactives show at the highest dose activity change, negative = cytotoxicity, hits mostly cytotoxic | shares compounds with Epigenetic reg | HCC4017 NSCLC viability, CellTiter-Glo ATP luminescence, 72 h
H358 viab = reduces H358 lung cancer cell viability among epigenetic modulators; shares compounds with Epigenetic reg; H358 NSCLC viability, ATP luminescence, 72 h; Potency, µM (doses to about 46.1 µM), for the others: at the highest dose activity change, negative = viability loss, usual class: cytotoxic; hit rate 30% among 45
Numbers without * were called inactive; ? = inconclusive; · = no result given; [ ] = another dose, or the depositor's remark. An excerpt weighted towards active compounds, which were near 0.26% of everything screened. Unless noted, calls come from the whole dose curve; as a rule, active = well fitted curve in the direction sought with a large enough effect; inconclusive = small, poorly fitted or top-dose-only effect, or another doubt; inactive = no such curve, though single readings can be large; an effect the other way counts as inactive or inconclusive.

SMILES	Menin MLL FP TR	MLL CXXC-DNA inh	LMNA splice mod	Menin MLL FP FL	Epigenetic reg	C127i cell count	HCC4017 tox	H358 viab
Cc1ccc(C(C2=C(O)CC(C)(C)CC2=O)C2C(=O)CC(C)(C)CC2=O)s1 (stereo not drawn)	-13%	?	8%	5	-2%	·	·	·
N=c1n(CC(=O)c2ccc([N+](=O)[O-])cc2)c2ccccc2n1Cc1ccccc1Cl	-1%	45%	3%	5	?	7%	13µM*	?
COc1cccc(/C=N/Nc2nc(Nc3ccccc3)nc(-n3nc(C)cc3C)n2)c1O	?	63%	?	1	2.5µM*	4%	2.5µM*	4.4µM*
Cc1cc(NCc2ccccn2)n2nc(C)c(-c3ccccc3)c2n1	·	18%	·	0	?	·	·	·
O=C(NN1C(=O)c2ccccc2NC1c1ccc([N+](=O)[O-])o1)c1ccc([N+](=O)[O-])cc1 (stereo not drawn)	-2%	-3%	·	-3	10µM*	9%	?	?
COc1ccc(NC(=O)CSc2nc3c(oc4ccccc43)c(=O)n2Cc2ccco2)cc1Cl	·	·	·	·	3.5µM*	8%	11µM*	16µM*
NC(=S)N/N=C/c1ncc(C(F)(F)F)cc1Cl	·	-3%	·	?	4µM*	8%	?	?
OC[C@H]1NC[C@H](O)[C@@H](O)[C@@H]1O	3%	·	·	7	·	·	·	·
COCCNC(=S)N/N=C(\C)c1ccccc1O	9%	-9%	?	·	4.5µM*	4%	?	?
Nc1nc(-c2ccccc2)c(-c2ccccc2)n1N	-18%	0%	·	7	·	·	·	·
CCCN1C(=O)/C(=C/c2ccncc2)SC1=S	-4%	-3%	3%	11	-3%	·	·	·
CCCCCCCCCCC(C)=O	-6%	·	·	5	·	·	·	·
COc1ccc(NC(=O)c2sc3nc(-c4ccc(OC)cc4)cc(C(F)(F)F)c3c2N)cc1	·	·	·	·	7.1µM*	4µM*	·	·
CCOC(=O)c1cc2c(=O)n3ccccc3nc2n(Cc2ccco2)c1=NC(=O)c1ccc(Br)cc1	·	·	·	·	?	28µM*	·	·
COc1ccc(-c2nc3c(c4c2C[C@H](c2ccccc2)OC4)CN(C(=O)NCc2ccco2)CC3)c(C)c1	-14%[11.7 µM]	·	?	-2[11.7 µM]	·	·	·	·
COc1ccccc1N=c1oc2c(OC)cccc2cc1C(=O)NCc1ccco1	-9%	-13%	4%	0	3%	·	·	·
COc1ccc(C(=O)/C=C/Sc2nc3ccccc3o2)cc1	·	-6%	·	1	?	10%	7.9µM*	7.9µM*
Cc1ccc(C(C)C)c(OCc2ccc(C(=O)N/N=C/c3cccc(O)c3O)cc2)c1	?	?	?	1	?	1%	2µM*	0.56µM*
CCN(CC)CCCC(C)NC(=O)c1ccc(Cc2nc3ccccc3[nH]2)cc1 (stereo not drawn)	·	·	·	·	1%	·	·	·
CCSC[C@H](NC(=O)[C@H](C)N)C(=O)N[C@@H](CC(=O)O)C(=O)N[C@H](C(=O)N[C@@H](C)C(=O)N[C@H](C(=O)N[C@@H](CSCC)C(=O)N[C@H](C(=O)N[C@H](C(=O)N[C@@H](Cc1cnc[nH]1)C(=O)N[C@@H](CCCNC(=N)N)C(=O)N[C@@H](CC(C)C)C(=O)N[C@@H](C)C(=O)NCC(=O)N[C@@H](CC(C)C)C(=O)N[C@@H](CC(C)C)C(=O)N[C@@H](CO)C(=O)N[C@@H](CCCNC(=N)N)C(=O)N[C@@H](CO)C(=O)NCC(=O)NCC(=O)N[C@H](C(=O)N[C@H](C(=O)N[C@@H](CCCCN)C(=O)N[C@@H](CC(N)=O)C(=O)N[C@@H](CC(N)=O)C(=O)N[C@@H](Cc1ccccc1)C(=O)N[C@H](C(=O)N1CCC[C@H]1C(=O)N[C@H](C(=O)N[C@@H](CC(N)=O)C(=O)N[C@H](C(=O)NCC(=O)N[C@@H](CO)C(=O)N[C@@H](CCCCN)C(=O)N[C@@H](C)C(=O)N[C@@H](Cc1ccccc1)C(N)=O)C(C)C)[C@@H](C)O)C(C)C)C(C)C)C(C)C)[C@@H](C)O)C(C)C)[C@@H](C)O)[C@@H](C)O	3%	·	·	4	·	·	·	·
CSCC[C@H](NC(=O)[C@H](CC(C)C)NC(=O)[C@H](Cc1c[nH]c2ccccc12)NC(=O)[C@H](CCC(N)=O)NC(=O)[C@@H](NC(=O)[C@H](Cc1ccccc1)NC(=O)[C@H](CC(=O)O)NC(=O)[C@H](CCC(N)=O)NC(=O)[C@H](C)NC(=O)[C@H](CCCNC(=N)N)NC(=O)[C@H](CCCNC(=N)N)NC(=O)[C@H](CO)NC(=O)[C@H](CC(=O)O)NC(=O)[C@H](CC(C)C)NC(=O)[C@H](Cc1ccc(O)cc1)NC(=O)[C@H](CCCCN)NC(=O)[C@H](CO)NC(=O)[C@H](Cc1ccc(O)cc1)NC(=O)[C@H](CC(=O)O)NC(=O)[C@H](CO)NC(=O)[C@@H](NC(=O)[C@H](Cc1ccccc1)NC(=O)[C@@H](NC(=O)CNC(=O)[C@H](CCC(N)=O)NC(=O)[C@H](CO)NC(=O)[C@@H](N)Cc1cnc[nH]1)[C@@H](C)O)[C@@H](C)O)C(C)C)C(=O)N[C@@H](CC(N)=O)C(=O)N[C@H](C(=O)O)[C@@H](C)O	6%	·	·	-6	·	·	·	·
O=C1/C(=N\S(=O)(=O)c2cccs2)C([n+]2ccc(CCCc3ccccc3)cc2)=C([O-])c2ccccc21	·	-29%	·	-19	-1%	·	·	·
CC1=C/C(=N\NC(=S)Nc2cccnc2)CC(C)(C)C1	-14%	3%	?	-5	6.3µM*	2%	?	-37%
O=C(O)C1CC(=O)N(CCC23CC4CC(CC(C4)C2)C3)C(=Nc2ccccc2)S1 (stereo not drawn)	·	·	·	·	-4%	·	·	·
CN1CCN(C(=O)c2ccc(-n3c(=O)c(=O)[nH]c4ccccc43)cc2)CC1	·	·	·	·	-4%	·	·	·
SMILES	Menin MLL FP TR	MLL CXXC-DNA inh	LMNA splice mod	Menin MLL FP FL	Epigenetic reg	C127i cell count	HCC4017 tox	H358 viab
COc1cccc(-c2nnc3n2N=C(c2c(OC)cccc2OC)CS3)c1	-24%	·	·	-5	·	·	·	·
CC1=C(c2ccc(NN=C(C#N)C#N)cc2)NNC(=O)C1	36%	-3%	·	4	·	·	·	·
CN(c1ccccc1)S(=O)(=O)c1nnc(NC(=O)c2ccccc2)s1	·	·	8%[46 µM]	·	7.1µM*	0%	-14%	-27%
COc1ccccc1OCC(=O)N/N=C/C=C/c1ccc([N+](=O)[O-])o1	15%	1%	?	?	10µM*	4%	?	14µM*
CC(C)CCC[C@@H](C)[C@@H]1CC[C@H]2C3=CC=C4CC(O)CC[C@]4(C)[C@H]3CC[C@@]21C (stereo partly drawn)	-26%	·	·	?	·	·	·	·
COc1ccc(N2CCN(CC(O)COc3cc(C)cc(C)c3)CC2)cc1 (stereo not drawn)	-28%	-6%	·	-3	·	·	·	·
CCC(C)(C)C(=O)O[C@@H]1C[C@@H](C)C=C2C=C[C@H](C)[C@H](CC[C@@H]3C[C@@H](O)CC(=O)O3)[C@H]21	-13%[24.8 µM]	·	·	?	2%	·	·	·
Cc1ccc(F)c(C2C3C=CCCC3(C)C(=O)N2Cc2ccccc2)c1 (stereo not drawn)	-28%	·	·	-1	·	·	·	·
O=C1C2=CC[C@@H]3C(=O)N(c4ccc(F)cc4F)C(=O)[C@H]3[C@H]2[C@H](O)[C@H]2O[C@H]12	11%[11.7 µM]	·	·	-16[11.7 µM]	?	·	·	·
O=C(CSc1cccc[n+]1[O-])c1ccccc1Br	0%	4%	?	0	3.5µM*	7%	9%	-12%
CNCC(=O)NC(CCCN=C(N)N)C(=O)NC(C(=O)NC(Cc1ccc(O)cc1)C(=O)NC(C(=O)NC(Cc1cnc[nH]1)C(=O)N1CCCC1C(=O)NC(C)C(=O)O)C(C)C)C(C)C (stereo not drawn)	4%	11%	·	-1	·	·	·	·
